{"source": "PubChem BioAssay AID422", "about": "(Emory University Molecular Libraries Screening Center, 2006)", "note": "Several values for one entry are separate records, joined by “and”; a condition that tells them apart may be missing. Equal values may be shown once. The campaign covered roughly 160,000 compounds. About 310 (0.19%) were called active. Rule as the data show it: active = inhibition above about 30%; inactive = the rest. Many of the other results were omitted from the sample, so actives are more common in it than they were. Some structures have more than one record in an assay (separate samples or runs), and their calls can disagree.", "data": [{"biological_target": "14-3-3 protein gamma (Homo sapiens) (UniProt P61981)", "sequence (P61981 whole entry, looked up)": "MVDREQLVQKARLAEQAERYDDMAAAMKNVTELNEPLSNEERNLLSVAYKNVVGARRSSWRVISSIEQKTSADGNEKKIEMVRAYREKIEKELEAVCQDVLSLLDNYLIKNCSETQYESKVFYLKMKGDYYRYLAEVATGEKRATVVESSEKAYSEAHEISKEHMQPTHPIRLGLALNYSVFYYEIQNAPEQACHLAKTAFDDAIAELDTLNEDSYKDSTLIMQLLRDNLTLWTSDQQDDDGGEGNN", "test": "modulators of 14-3-3 gamma protein binding, primary screen, biochemical, fluorescence polarization (AID 422);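 also: 0% = protein plus tracer without compound and 100% = blank with tracer alone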", "details": "FP, 14-3-3gamma / TMR-pS259-Raf peptide binding; at 40 µM; stronger effect = higher value", "values": [{"smiles": "CCCC(=O)N(c1ccc2oc(C)c(C(=O)OC)c2c1)S(=O)(=O)c1cc([N+](=O)[O-])ccc1C", "inhibition": "-23.1% (inactive)"}, {"smiles": "O=C(Nc1ccc(-c2nnc(-c3ccccc3)o2)cc1)C1CCCO1", "note": "(stereo unspecified)", "inhibition": "5.13% (inactive)"}, {"smiles": "S=c1[nH]nc(-c2cccs2)n1Cc1ccc2c(c1)OCO2", "inhibition": "-5.66% (inactive)"}, {"smiles": "CC(NC(=O)C(Cc1ccc([N+](=O)[O-])cc1)N1C(=O)c2ccccc2C1=O)c1ccc(CCBr)cc1", "note": "(stereo unspecified)", "inhibition": "-10.4% (inactive)"}, {"smiles": "O=C1NC2=C(C(=O)c3ccccc32)C(c2ccccc2)S1", "note": "(stereo unspecified)", "inhibition": "3.21% (inactive)"}, {"smiles": "Cc1cccc2cc(C#N)c(N3CCCC3)nc12", "inhibition": "-5.89% (inactive)"}, {"smiles": "C=CCSc1nc2ccccc2[nH]1", "inhibition": "50.5% (active) and -1.38% (inactive)"}, {"smiles": "CSc1ccc(-c2nc3ccc(Cl)cn3c2Nc2ccc3c(c2)OCO3)cc1", "inhibition": "-19% (inactive)"}, {"smiles": "CCOCCn1cnc2sc(C(=O)N3CCN(c4ccccn4)CC3)c(C)c2c1=O", "inhibition": "1.28% (inactive)"}, {"smiles": "CSc1cccc(NC(=O)C2c3ccccc3C(=O)N3CCc4ccccc4C23)c1", "note": "(stereo unspecified)", "inhibition": "-1.47% (inactive)"}, {"smiles": "O=C(Oc1ccc(C2NC(=O)c3c(sc4c3CCCC4)N2)cc1)c1ccccc1", "note": "(stereo unspecified)", "inhibition": "-5.95% (inactive)"}, {"smiles": "CC1CN(C)C(C)CC1OC(=O)c1ccco1", "note": "(stereo unspecified)", "inhibition": "34.5% (active)"}, {"smiles": "Nc1ccc2c3c(cccc13)C(=O)NC2=O", "inhibition": "14.8% (inactive)"}, {"smiles": "COC(=O)C1=C(C)N=C2SC(C)C(=O)N2C1c1ccc(C)cc1", "note": "(stereo unspecified)", "inhibition": "-10.9% (inactive)"}, {"smiles": "COC(=O)c1ccc(NC(=O)c2ccco2)cc1", "inhibition": "-6.08% (inactive)"}, {"smiles": "O=C(Nc1nccs1)c1cc2cc(Cl)ccc2oc1=Nc1ccc(Br)cc1", "inhibition": "-1.07% (inactive)"}, {"smiles": "CCNc1cc(Nc2ccccc2)c2c3c(onc13)-c1ccccc1C2=O", "inhibition": "-69.4% (inactive)"}, {"smiles": "CN(C)c1ccc(Nc2cc(N3CCCC3)c3noc4c3c2C(=O)c2ccccc2-4)cc1", "inhibition": "-88.4% (inactive)"}, {"smiles": "Cc1ccc(-c2nnc(NCc3ccccc3)c3ccccc23)cc1S(=O)(=O)N1CCOCC1", "inhibition": "-13.1% (inactive)"}, {"smiles": "Cc1ccc(Cl)cc1N1C(=O)C(N2C(=O)c3ccc([N+](=O)[O-])cc3C2=O)C1c1cccc(F)c1", "note": "(stereo unspecified)", "inhibition": "-4.78% (inactive)"}, {"smiles": "Cc1ccc2c(c1)-c1cccc3cccc(c13)C2=O", "inhibition": "3.94% (inactive)"}, {"smiles": "O=C(Nc1cccc2c1C(=O)c1ccccc1C2=O)c1ccccc1Br", "inhibition": "-33.2% (inactive)"}, {"smiles": "O=C(Cn1cnc([N+](=O)[O-])c1)C1CC1", "inhibition": "7.38% (inactive)"}, {"smiles": "CN1CCc2c(n(-c3ccccc3)c3ccccc23)C1=O", "inhibition": "-14.8% (inactive)"}, {"smiles": "CCOc1ccccc1C(=O)Nc1ccc(I)cc1C", "inhibition": "-132% (inactive)"}, {"smiles": "CCOc1cc2c(cc1OCC)C1C(C(=O)NCCN3CCOCC3)c3ccccc3C(=O)N1CC2", "note": "(stereo unspecified)", "inhibition": "8.01% (inactive)"}]}]}
